Laboratory results taken from PubChem BioAssay AID1345085 (National Center for Advancing Translational Sciences (NCATS), 2018).
Inconclusive results are not listed. The source made the active and inactive calls. Calls come from the whole dose curve; as a rule, active = well fitted cell-killing curve with a large enough effect; inconclusive = small, poorly fitted or top-dose-only effect, or effect the other way; inactive = no such curve, though single readings can be large or run the other way.
% is set by controls: 0 for no effect and ±100 for the full control effect; potency is the fitted concentration of half-maximal effect.
Note: nearly all actives have a fitted effect of over 55% in size.

The molecules below were run on C33A (assay: Confirmatory qHTS for gynecologic anti-cancer compounds from libraries of approved drugs and bioactive compounds). Conditions: gynecologic cancer cell panel viability, ATPlite luminescence, 48 h; series mostly up to 57.6 µM; activity change, negative = viability loss: at the top concentration.
Procedure, shortened: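 Cells (1,000/well) were plated, left 16 h at 37 C/5% CO2, then given compound at 11 concentrations (1:3) from 57.5 uM to 0.977 nM for 48 h. ATPlite luminescence after 15 min at room temperature gave IC50 values.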
In the case of `COc1cc(Nc2ncc3c(n2)-c2ccc(Cl)cc2C(c2c(F)cccc2OC)=NC3)ccc1C(=O)O`, the “activity change, negative = viability loss” value is reported as -3.21% (inactive).
With `N=C(N)c1ccc(OCCCCCOc2ccc(C(=N)N)cc2)cc1` the “activity change, negative = viability loss” value was -15.8% (inactive).
`Cc1cnc(Nc2ccc(CN3CCOCC3)cc2)nc1Nc1cccc(S(=O)(=O)NC(C)(C)C)c1` was tested, and the Potency was 21.7 µM (active).
For `CCN1C[C@H](C)n2c(c(O)c3c(=O)n(Cc4ccc(F)c(Cl)c4)nc(C(=O)NC)c32)C1=O`, the “activity change, negative = viability loss” value was 6.55% (inactive).
`CCC1=CC2CN(C1)Cc1c([nH]c3ccccc13)[C@@](C(=O)OC)(c1cc3c(cc1OC)N(C)[C@H]1[C@@](O)(C(=O)OC)[C@H](OC(C)=O)[C@]4(CC)C=CCN5CC[C@]31[C@@H]54)C2` (some centres not stated) was tested, and the Potency was 0.211 µM (active).
`CCC1C(=O)N(C)c2cnc(Nc3ccc(C(=O)NC4CCN(C)CC4)cc3OC)nc2N1C1CCCC1` (configuration not stated) was tested, and the Potency was 0.0544 µM (active).
In the case of `CN(C)C/C=C/C(=O)Nc1cc2c(Nc3ccc(F)c(Cl)c3)ncnc2cc1OC1CCOC1` (configuration not stated), the Potency is reported as 6.85 µM (active).
For `C#C[C@]1(O)CC[C@H]2[C@@H]3CCC4=CC(=O)CC[C@@H]4[C@H]3CC[C@@]21CC`, the “activity change, negative = viability loss” value was -1.35% (inactive).
In the case of `COc1cc(Nc2c(C#N)cnc3cc(OCCCN4CCN(C)CC4)c(OC)cc23)c(Cl)cc1Cl`, the Potency is reported as 27.3 µM (active).
In the case of `CC[C@@]1(O)C(=O)OCc2c1cc1n(c2=O)Cc2cc3cc(O)ccc3nc2-1`, the Potency is reported as 0.306 µM (active).
In the case of `COCCOc1nc(-c2ccc(Cl)c(Cl)c2)n(-c2ccc(NC(=O)CCl)cc2)n1`, the Potency is reported as 4.32 µM (active).
For `Cc1cc(Nc2cc(N3CCN(C)CC3)nc(Sc3ccc(NC(=O)C4CC4)cc3)n2)n[nH]1`, the “activity change, negative = viability loss” value was -16.6% (inactive).
